Source: PubChem BioAssay (Tox21)
Values joined by “and” are separate entries in the source; they are usually repeats but may differ in a detail not shown here. Equal entries are not always repeated. Inconclusive results are not listed. Some structures have more than one record in an assay (separate samples or runs), and their calls can disagree. Active and inactive are the calls of the source. Unless noted, calls follow the shape of the dose curve; as a rule, active = well fitted curve in the direction sought with a large enough effect in the repeat runs; inconclusive = weak or mixed curves; inactive = no such curve, though single readings can be large; an effect the other way counts as inactive or inconclusive.

Assays:
[1] = qHTS assay to identify small molecule antagonists of the glucocorticoid receptor (GR) signaling pathway - cell viability counter screen (AID 720693); also: nearly all actives have a fitted effect of over 55% in size; also: potency is read from the fitted curve at half-maximal effect
[2] = qHTS assay for identifying genotoxic compounds that show differential cytotoxicity against isogenic chicken DT40 cell lines with known DNA damage response pathways - wild type cell line (AID 743012); also: nearly all actives have a fitted effect of over 60% in size; also: potency is read from the fitted curve at half-maximal effect
Summary of the method: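 Luminescent ATP viability signal (CellTiter-Glo, 30 min RT) recorded after wild type DT40 cells were incubated with compounds for 40 h at 37 C/5% CO2.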

[3] = qHTS assay for identifying genotoxic compounds that show differential cytotoxicity against isogenic chicken DT40 cell lines with known DNA damage response pathways - Rev3 mutant cell line (AID 743014); also: nearly all actives have a fitted effect of over 55% in size; also: potency is read from the fitted curve at half-maximal effect
[4] = qHTS assay for identifying genotoxic compounds that show differential cytotoxicity against isogenic chicken DT40 cell lines with known DNA damage response pathways - Rad54/Ku70 mutant cell line (AID 743015); also: nearly all actives have a fitted effect of over 60% in size; also: potency is read from the fitted curve at half-maximal effect
[5] = qHTS assay to identify small molecule antagonists of the androgen receptor (AR) signaling pathway - cell viability counter screen (AID 743033; also: nearly all actives have a fitted effect of over 45% in size; also: potency is read from the fitted curve at half-maximal effect)
[6] = qHTS assay to identify small molecule antagonists of the androgen receptor (AR) signaling pathway using the MDA cell line - cell viability counter screen (AID 743041; also: nearly all actives have a fitted effect of over 45% in size; also: potency is read from the fitted curve at half-maximal effect)
Summary of the method: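 Compound exposure lasted 16 h at 37C in MDA-kb2 AR-luc cells stimulated with R1881. Protease-based CellTiter-Fluor reagent was applied for the final 30 min and fluorescence measured.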

[7] = biological target: Androgen receptor (Homo sapiens) (UniProt P10275); experiment: qHTS assay to identify small molecule antagonists of the androgen receptor (AR) signaling pathway (AID 743035; active = well fitted inhibition curve with a large enough effect in the signal ratio in the repeat runs, not every such curve was filed as active; the % refers to the signal ratio; also: potency is read from the fitted curve at half-maximal effect)
Chain of Androgen receptor (Homo sapiens) (P10275 whole entry, looked up): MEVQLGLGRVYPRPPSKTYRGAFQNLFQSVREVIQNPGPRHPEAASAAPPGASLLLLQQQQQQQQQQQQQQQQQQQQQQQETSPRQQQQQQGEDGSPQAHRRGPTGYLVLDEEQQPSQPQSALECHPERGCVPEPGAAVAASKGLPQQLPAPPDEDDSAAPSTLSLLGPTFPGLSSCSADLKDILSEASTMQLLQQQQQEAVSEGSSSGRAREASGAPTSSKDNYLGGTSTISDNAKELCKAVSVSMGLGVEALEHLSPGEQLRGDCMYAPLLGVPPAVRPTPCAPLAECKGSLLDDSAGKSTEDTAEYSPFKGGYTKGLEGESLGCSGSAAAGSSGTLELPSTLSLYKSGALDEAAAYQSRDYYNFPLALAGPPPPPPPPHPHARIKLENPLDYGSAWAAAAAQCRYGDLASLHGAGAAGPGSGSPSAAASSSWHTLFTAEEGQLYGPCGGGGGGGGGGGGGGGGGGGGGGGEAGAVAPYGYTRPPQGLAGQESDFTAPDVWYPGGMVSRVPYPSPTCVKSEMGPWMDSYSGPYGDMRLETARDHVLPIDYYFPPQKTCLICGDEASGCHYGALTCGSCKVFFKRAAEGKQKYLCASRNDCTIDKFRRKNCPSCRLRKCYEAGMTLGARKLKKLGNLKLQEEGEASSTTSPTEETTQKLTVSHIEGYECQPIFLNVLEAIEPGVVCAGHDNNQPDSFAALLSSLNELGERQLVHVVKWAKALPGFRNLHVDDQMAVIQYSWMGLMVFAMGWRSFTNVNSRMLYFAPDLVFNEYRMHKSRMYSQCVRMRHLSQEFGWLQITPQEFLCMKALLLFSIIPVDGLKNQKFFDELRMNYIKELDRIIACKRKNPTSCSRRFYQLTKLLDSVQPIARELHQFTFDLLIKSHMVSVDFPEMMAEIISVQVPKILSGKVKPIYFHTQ
Summary of the method: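 Quantitative HTS of the Tox21 10K library used HEK293 AR-UAS-bla cells stimulated with R1881 alongside compound for 16 h at 37C, followed by beta-lactamase FRET detection (LiveBLAzer B/G, 2 h, RT).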

[8] = biological target: Androgen receptor (Homo sapiens) (UniProt P10275); experiment: qHTS assay to identify small molecule agonists of the androgen receptor (AR) signaling pathway (AID 743036; active = well fitted activation curve with a large enough effect in the signal ratio in the repeat runs, with a control signal flat, not every such curve was filed as active; the % refers to the signal ratio)
Summary of the method: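 AR-UAS-bla HEK293 cells, plated 4 h before dosing, were treated with compound for 16 h at 37C. beta-Lactamase reporter read after 2 h with LiveBLAzer B/G FRET substrate at room temperature.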

[9] = biological target: Androgen receptor (Homo sapiens) (UniProt P10275); experiment: qHTS assay to identify small molecule agonists of the androgen receptor (AR) signaling pathway using the MDA cell line (AID 743040; also: nearly all actives have a fitted effect of over 20% in size)
Summary of the method: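 Testing was done with the MDA-kb2 AR-luc line, a human breast carcinoma stably transfected with MMTV-luciferase containing AR and GR response elements. Cells were exposed 16 h at 37C before ONE-Glo luminescence detection.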

[10] = biological target: Androgen receptor (Homo sapiens) (UniProt P10275); experiment: qHTS assay to identify small molecule antagonists of the androgen receptor (AR) signaling pathway using the MDA cell line (AID 743042; also: nearly all actives have a fitted effect of over 55% in size)
Summary of the method: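 MDA-kb2 breast carcinoma cells carrying MMTV-luciferase (AR/GR responsive) were co-treated with compounds and the agonist R1881 for 16 h at 37C. Inhibition read as ONE-Glo luminescence; CellTiter-Fluor fluorescence measured in parallel for cytotoxicity.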

Measured: Potency
% is scaled to controls: 0 for no effect and ±100 for the full control effect.

CC(C)CCCCCCc1ccc(O)cc1
active: [1] 25 µM | [2] 21.1 µM and 62.2 µM and 27.3 µM | [3] 11.9 µM and 17.5 µM and 30.6 µM | [4] 21.1 µM and 62.2 µM and 27.3 µM
inactive: [5] | [6]

CC(C)(C)NC(=O)[C@@H]1CN(Cc2cccnc2)CCN1C[C@@H](O)C[C@@H](Cc1ccccc1)C(=O)N[C@H]1c2ccccc2C[C@H]1O
23.7 µM (active) and inactive: [2] | [3]
inactive: [1] | [5] | [6]
active: [4] 18.8 µM

O=C(O)CP(=O)(O)O
inactive: [1] | [2] | [3] | [4] | [5] | [6]

CCCCC/C=C/CC1CC(=O)OC1=O (stereo unspecified)
inactive: [1] | [2] | [3] | [4] | [5] | [6]

CC(=O)N[C@@H](CS)C(=O)O
inactive: [1] | [2] | [3] | [4] | [5] | [6]

NCCCCCC(=O)O
inactive: [1] | [2] | [4] | [5] | [6]

Nc1ccc2cc3ccccc3cc2c1
inactive: [1] | [2] | [5] | [6]

c1cnc2cc3c(cc2n1)C1CNCC3C1
inactive: [1] | [2] | [3] | [4] | [6]

NC12CC3CC(CC(C3)C1)C2
inactive: [1] | [2] | [4] | [5] | [6]

NC(Cc1ccc(Cl)cc1)C(=O)O (stereo unspecified)
inactive: [1] | [2] | [4] | [5]

Cc1cc(C2(c3cc(C)c(O)cc3C)OS(=O)(=O)c3ccccc32)c(C)cc1O
active: [6] 30.6 µM
inactive: [1] | [2] | [3] | [4] | [5]

O=S(=O)(O)c1ccc2nc(-c3ccccc3)[nH]c2c1
active: [1] 20.8 µM | [4] 58.2 µM
inactive and 46.2 µM (active): [2]
inactive: [5] | [6]

CCCNC(C)C(=O)Nc1ccccc1C (stereo unspecified)
inactive: [1] | [2] | [4] | [5] | [6]

O=C(Cl)c1cccc(C(=O)Cl)c1
inactive: [1] | [2] | [3] | [4] | [5] | [6]

Cc1cccc2n[nH]nc12
inactive: [1] | [2] | [3] | [4] | [5] | [6]

Cc1occc(=O)c1OC(=O)C(C)C
inactive: [1] | [2] | [4] | [5]

COc1ccc(COC(C)=O)cc1
inactive: [1] | [2] | [3] | [4] | [5] | [6]

C/C=C/c1ccc(OCC)c(O)c1
inactive: [1] | [2] | [3] | [4] | [5] | [6]

CC(=O)CC(=O)Nc1ccc2[nH]c(=O)[nH]c2c1
inactive: [1] | [2] | [3] | [4] | [5] | [6]

[Cl][In]([Cl])[Cl]
inactive: [1] | [2] | [3] | [4] | [5] | [6]

O=C(OCc1ccccc1)c1ccc(O)cc1
inactive: [1] | [2] | [3] | [5] | [6]
active: [4] 61.1 µM

CCC(CO)(CO)COCC(CC)(CO)CO
inactive: [1] | [2] | [4] | [5]

CCn1c2ccccc2c2cc(N)ccc21
inactive: [1] | [5] | [6]
active: [2] 61.1 µM | [3] 21.7 µM | [4] 54.5 µM

Oc1c(Cl)cc(Cl)cc1Sc1cc(Cl)cc(Cl)c1O
active: [1] 19.5 µM and 28 µM and 21.9 µM | [2] 11.9 µM and 27.4 µM and 17.2 µM | [3] 17.3 µM [middle of 4 runs] | [4] 17.3 µM [middle of 4 runs] | [5] 6.18 µM and 8.85 µM and 6.16 µM | [6] 55.4 µM

O=C1Nc2ccccc2C1(c1ccc(O)cc1)c1ccc(O)cc1
inactive: [1] | [5]
active: [2] 68.6 µM | [3] 61.1 µM

CCn1cc(C(=O)O)c(=O)c2cc(F)c(N3CCNC(C)C3)c(F)c21 (stereo unspecified)
active: [2] 26.6 µM
inactive: [1] | [3] | [4] | [5] | [6]

NNCCc1ccccc1
inactive: [1] | [2] | [3] | [4] | [5] | [6]

O
inactive and 13.9 µM (active): [2]
inactive: [1] | [4] | [5] | [6]
inactive and 9.81 µM (active): [3]

CC(=O)O[C@]1(C(C)=O)CC[C@H]2[C@@H]3C[C@H](C)C4=CC(=O)CC[C@]4(C)[C@H]3CC[C@@]21C
inactive: [1] | [6]
active: [2] 5.31 µM | [3] 3.76 µM and 4.85 µM | [4] 8.41 µM and 21.7 µM

CCN(CC)C(=O)Nc1ccc(OCC(O)CNC(C)(C)C)c(C(C)=O)c1 (stereo unspecified)
not listed: [5]
inactive: all other assays above

c1ccc2c(c1)-c1cccc3c1c-2cc1ccccc13
inactive: [1] | [2] | [3] | [4] | [5] | [6]

Nc1nc(=S)c2[nH]cnc2[nH]1
inactive: [8] | [9] | [6] | [10]
active: [3] 1.88 µM and 1.33 µM and 686 nM | [4] 1.33 µM [middle of 4 runs] | [5] 26.8 µM and 1.95 µM | [7] 16.9 µM and 10.7 µM and 6.92 µM

O=C(O)c1cccc(C(=O)O)c1
inactive: [1] | [5] | [6]

O=C(O[C@@H]1Cc2c(O)cc(O)cc2O[C@@H]1c1cc(O)c(O)c(O)c1)c1cc(O)c(O)c(O)c1
active: [3] 54.6 µM
inactive: [1] | [5]

CCN(CC)CCOc1ccc(/C(=C(\Cl)c2ccccc2)c2ccccc2)cc1
active: [2] 1.19 µM and 140 nM | [3] 422 nM and 24.8 nM | [4] 1.68 µM and 44.2 nM | [5] 15.8 µM
inactive: [6] | [10]

C=CC(=O)OCCCCCCOC(=O)C=C
active: [2] 24.3 µM | [3] 55.1 µM and 30.6 µM | [4] 69.4 µM and 24.3 µM
inactive: [9]

O=C1NCC2(CCN(CCc3ccccc3)CC2)O1
inactive: [5]

BrC1CCC(Br)C(Br)CCC(Br)C(Br)CCC1Br (stereo unspecified)
active: [2] 46.1 µM | [5] 46.5 µM
inactive and 41.1 µM (active): [3]
inactive and 25.9 µM (active): [4]
not listed: [1]
inactive: all other assays above

CCCCCC(=O)O[C@]1(C(C)=O)CC[C@H]2[C@@H]3CCC4=CC(=O)CC[C@]4(C)[C@H]3CC[C@@]21C
active: [2] 3.76 µM and 3.83 µM | [3] 3.76 µM and 2.15 µM | [4] 7.5 µM and 5.41 µM
inactive and 24.4 µM (active): [5]

OCCN1CCNCC1
active: [3] 31.2 µM
inactive: [1] | [4] | [5] | [6]

NC(=Nc1ccccc1)Nc1ccccc1
inactive: [1] | [5] | [6]
inactive and 42 µM (active): [3]
inactive and 61.1 µM (active): [4]
